Experimental data as given in PubChem BioAssay (EPA / NIEHS).
Calls of active or inactive are those of the source. Rule for the calls: active = hit-call score of the fitted dose curve at least 0.9, where 1 is the maximum; inactive = score below 0.9.

Tests used:
Conditions in all cases: mRNA level, 48 h; actives raise or lower the signal
[1] = read-out: Insulin-like growth factor-binding protein 1 (IGFBP1), IGFBP1 (gene 3484); assay: LTEA_HepaRG_IGFBP1: Life Technologies and Expression Analysis (LTEA) Assay for Insulin-like growth factor-binding protein 1 (IGFBP1) using HepaRG (AID 2283508)
Summary of the method: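 Thawed HepaRG cells are plated for 48 h, switched to serum-free induction medium, then dosed in duplicate for another 48 h (100 uM top, half-log steps). Lysates in RLT go to qRT-PCR, and gain or loss of signal is fitted relative to vehicle.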

[2] = read-out: Interleukin 6 (IL6), IL6 (gene 3569); assay: LTEA_HepaRG_IL6: Life Technologies and Expression Analysis (LTEA) Assay for Interleukin 6 (IL6) using HepaRG (AID 2283509)
Summary of the method: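 HepaRG cells exposed in duplicate for 48 h to eight half-log concentrations, top 100 uM, in 0.5% DMSO serum-free induction medium. mRNA measured by qRT-PCR, normalized to ACTB, GAPDH and POLR2A. Bidirectional fit versus DMSO.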

[3] = read-out: Interleukin 6 Receptor (IL6R), IL6R (gene 3570); assay: LTEA_HepaRG_IL6R: Life Technologies and Expression Analysis (LTEA) Assay for Interleukin 6 Receptor (IL6R) using HepaRG (AID 2283510);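 for AC50: TaqMan qRT-PCR signal normalized to ACTB GAPDH and POLR2A housekeeping genes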
Summary of the method: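 Differentiated HepaRG cells, plated 48 h, then exposed in duplicate for 48 h in serum-free induction medium to 8 half-log concentrations (top 100 uM, 0.5% DMSO). IL6R mRNA measured by TaqMan qRT-PCR, normalized to ACTB/GAPDH/POLR2A; bidirectional fit vs DMSO.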

[4] = read-out: Potassium channel subfamily K member 1 (KCNK1), KCNK1 (gene 3775); assay: LTEA_HepaRG_KCNK1: Life Technologies and Expression Analysis (LTEA) Assay for Potassium channel subfamily K member 1 (KCNK1) using HepaRG (AID 2283511)
Summary of the method: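 Differentiated HepaRG cells, 48 h exposure in serum-free induction medium with 0.5% DMSO; 8 concentrations, half-log from 100 uM, duplicate. KCNK1 mRNA by qRT-PCR, normalized to ACTB, GAPDH, POLR2A; bidirectional fit vs DMSO.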

[5] = read-out: Keratin 19 (KRT19), KRT19 (gene 3880); assay: LTEA_HepaRG_KRT19: Life Technologies and Expression Analysis (LTEA) Assay for Keratin 19 (KRT19) using HepaRG (AID 2283512)
Summary of the method: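 KRT19 transcript levels, measured by Fluidigm qRT-PCR against three housekeeping genes, are fitted for gain or loss of signal relative to DMSO. Human HepaRG cells receive test chemicals (top 100 uM, half-log steps, 0.5% DMSO) for 48 hours.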

[6] = read-out: JUN Transcription Factor, JUN (gene 3725); assay: LTEA_HepaRG_JUN: Life Technologies and Expression Analysis (LTEA) Assay for JUN Transcription Factor using HepaRG (AID 2283513)
Summary of the method: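 HepaRG cells, 48 h post-plating, exposed 48 h in serum-free induction medium to 8-point half-log series (top 100 uM, 0.5% DMSO), duplicate; mRNA by qRT-PCR (TaqMan, Fluidigm), normalized to ACTB/GAPDH/POLR2A; bidirectional fit vs DMSO.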

[7] = read-out: Lipase C (LIPC), LIPC (gene 3990); assay: LTEA_HepaRG_LIPC: Life Technologies and Expression Analysis (LTEA) Assay for Lipase C (LIPC) using HepaRG (AID 2283514)
Summary of the method: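 HepaRG cells, 48 h after plating, treated in duplicate for 48 h in serum-free induction medium over 8 half-log concentrations from 100 uM, 0.5% DMSO. LIPC mRNA by TaqMan qRT-PCR normalized to ACTB/GAPDH/POLR2A; bidirectional fit versus DMSO.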

[8] = read-out: Lipoprotein lipase (LPL), LPL (gene 4023); assay: LTEA_HepaRG_LPL: Life Technologies and Expression Analysis (LTEA) Assay for Lipoprotein lipase (LPL) using HepaRG (AID 2283515)
Summary of the method: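 Differentiated HepaRG cells, plated 48 h, then exposed 48 h in serum-free induction medium to 8 concentrations (top 100 uM, half-log steps) in 0.5% DMSO, duplicate. LPL mRNA measured by qRT-PCR, normalized to ACTB, GAPDH and POLR2A.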

[9] = read-out: MicroRNA 122 (MIR122), gene 406906; assay: LTEA_HepaRG_MIR122: Life Technologies and Expression Analysis (LTEA) Assay for MicroRNA 122 (MIR122) using HepaRG (AID 2283516); note: the transcript read is the microRNA miR-122
Summary of the method: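 Differentiated human HepaRG cells in serum-free induction medium exposed 48 h to 8 half-log concentrations from 100 uM in 0.5% DMSO, duplicate. MIR122 quantified by Fluidigm TaqMan qRT-PCR, normalised to ACTB, GAPDH, POLR2A; fold change fitted bidirectionally versus DMSO.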

[10] = read-out: matrix metalloproteinase-10 (MMP10), MMP10 (gene 4319); assay: LTEA_HepaRG_MMP10: Life Technologies and Expression Analysis (LTEA) Assay for matrix metalloproteinase-10 (MMP10) using HepaRG (AID 2283517)
Summary of the method: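 Differentiated HepaRG cells in serum-free induction medium exposed 48 h in duplicate to 8-point half-log series up to 100 uM in 0.5% DMSO. mRNA quantified by qRT-PCR, normalised to ACTB, GAPDH, POLR2A; bidirectional fit versus DMSO.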

MYC, MYC (gene 4609) = assay: LTEA_HepaRG_MYC: Life Technologies and Expression Analysis (LTEA) Assay for MYC using HepaRG (AID 2283518)
Summary of the method: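 HepaRG, ~100,000 cells/well, collagen I; 48 h plating; serum-free induction medium; 48 h dosing, duplicate, 100 uM top, half-log, 0.5% DMSO; total RNA → qRT-PCR MYC; gain/loss fit vs DMSO.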

[11] = read-out: Paternally Expressed 10 (PEG10), PEG10 (gene 23089); assay: LTEA_HepaRG_PEG10: Life Technologies and Expression Analysis (LTEA) Assay for Paternally Expressed 10 (PEG10) using HepaRG (AID 2283520)
Summary of the method: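 Differentiated HepaRG cells exposed 48 h in serum-free induction medium to eight half-log concentrations topping at 100 uM, 0.5% DMSO, in duplicate. PEG10 mRNA quantified by TaqMan qRT-PCR, normalized to ACTB, GAPDH and POLR2A; bidirectional fit versus DMSO.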

[12] = read-out: Nuclear factor NF-kappa-B p105 subunit (Homo sapiens) (UniProt P19838); assay: LTEA_HepaRG_NFKB1: Life Technologies and Expression Analysis (LTEA) Assay for Nuclear Factor Kappa B Subunit 1 (NFKB1) using HepaRG (AID 2283521)
Summary of the method: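 Differentiated human HepaRG cells in serum-free induction medium with 0.5% DMSO were exposed for 48 h to eight half-log concentrations, top 100 uM, in duplicate. NFKB1 mRNA measured by Fluidigm TaqMan qRT-PCR, normalised to ACTB, GAPDH and POLR2A; bidirectional fit versus DMSO.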

[13] = read-out: Protein phosphatase 2A (PPP2R4), PTPA (gene 5524); assay: LTEA_HepaRG_PPP2R4: Life Technologies and Expression Analysis (LTEA) Assay for Protein phosphatase 2A (PPP2R4) using HepaRG (AID 2283522)
Summary of the method: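 Differentiated human HepaRG cells in serum-free induction medium were exposed 48 h to 8 concentrations (top 100 µM, half-log steps, duplicate) in 0.5% DMSO. PPP2R4 mRNA was measured by TaqMan qRT-PCR, normalised to ACTB, GAPDH and POLR2A, and fitted bidirectionally versus DMSO.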

[14] = read-out: Phosphatase and tensin (PTEN), PTEN (gene 5728); assay: LTEA_HepaRG_PTEN: Life Technologies and Expression Analysis (LTEA) Assay for Phosphatase and tensin (PTEN) using HepaRG (AID 2283523)
Summary of the method: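 HepaRG cells, 48 h after plating, exposed in duplicate for 48 h in serum-free induction medium to 8 half-log concentrations up to 100 uM (0.5% DMSO). PTEN mRNA by qRT-PCR, normalized to ACTB, GAPDH, POLR2A; bidirectional fit versus DMSO.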

[15] = read-out: solute carrier (SLC22A1), SLC22A1 (gene 6580); assay: LTEA_HepaRG_SLC22A1: Life Technologies and Expression Analysis (LTEA) Assay for solute carrier (SLC22A1) using HepaRG (AID 2283524)
Summary of the method: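 Differentiated human HepaRG cells in serum-free induction medium, exposed 48 h in duplicate to 8-point half-log series from 100 µM top in 0.5% DMSO. SLC22A1 mRNA by TaqMan qRT-PCR normalized to ACTB, GAPDH, POLR2A; bidirectional fit versus DMSO.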

[16] = read-out: Pyruvate Dehydrogenase Kinase 4 (PDK4), PDK4 (gene 5166); assay: LTEA_HepaRG_PDK4: Life Technologies and Expression Analysis (LTEA) Assay for Pyruvate Dehydrogenase Kinase 4 (PDK4) using HepaRG (AID 2283525)
Summary of the method: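 HepaRG cells plated 48 h, then switched to serum-free induction medium and exposed in duplicate for 48 h to 8 half-log concentrations from 100 uM in 0.5% DMSO. PDK4 mRNA measured by qRT-PCR, normalized to ACTB, GAPDH and POLR2A; bidirectional fit versus DMSO.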

[17] = read-out: NAD(P)H dehydrogenase [quinone] 1 (NQO1), NQO1 (gene 1728); assay: LTEA_HepaRG_NQO1: Life Technologies and Expression Analysis (LTEA) Assay for NAD(P)H dehydrogenase [quinone] 1 (NQO1) using HepaRG (AID 2283526)
Summary of the method: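 Differentiated human HepaRG cells in serum-free induction medium, dosed in duplicate for 48 h at 8 half-log concentrations up to 100 uM in 0.5% DMSO. NQO1 mRNA by qRT-PCR normalized to ACTB, GAPDH, POLR2A; bidirectional fit versus DMSO baseline.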

[18] = read-out: Nuclear factor erythroid 2-related factor 2 (Homo sapiens) (UniProt Q16236); assay: LTEA_HepaRG_NFE2L2: Life Technologies and Expression Analysis (LTEA) Assay for Nuclear factor erythroid 2-related factor 2 (NFE2L2) Transcription Factor using HepaRG (AID 2283527)
Summary of the method: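 Differentiated human HepaRG cells, serum-free induction medium, exposed 48 h in duplicate to eight half-log concentrations up to 100 uM in 0.5% DMSO. NFE2L2 mRNA by Fluidigm TaqMan qRT-PCR, normalised to ACTB, GAPDH, POLR2A; bidirectional change versus DMSO.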

[19] = read-out: matrix metalloproteinase-3 (MMP3), MMP3 (gene 4314); assay: LTEA_HepaRG_MMP3: Life Technologies and Expression Analysis (LTEA) Assay for matrix metalloproteinase-3 (MMP3) using HepaRG (AID 2283519)
Summary of the method: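 HepaRG cells (~100,000/well) in serum-free induction medium were dosed in duplicate for 48 h with an 8-point half-log series from 100 uM, 0.5% DMSO. MMP3 mRNA was quantified by Fluidigm TaqMan qRT-PCR, normalized to three housekeeping genes.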

Measured: AC50

Chain of Nuclear factor NF-kappa-B p105 subunit (Homo sapiens) (P19838 whole entry, looked up): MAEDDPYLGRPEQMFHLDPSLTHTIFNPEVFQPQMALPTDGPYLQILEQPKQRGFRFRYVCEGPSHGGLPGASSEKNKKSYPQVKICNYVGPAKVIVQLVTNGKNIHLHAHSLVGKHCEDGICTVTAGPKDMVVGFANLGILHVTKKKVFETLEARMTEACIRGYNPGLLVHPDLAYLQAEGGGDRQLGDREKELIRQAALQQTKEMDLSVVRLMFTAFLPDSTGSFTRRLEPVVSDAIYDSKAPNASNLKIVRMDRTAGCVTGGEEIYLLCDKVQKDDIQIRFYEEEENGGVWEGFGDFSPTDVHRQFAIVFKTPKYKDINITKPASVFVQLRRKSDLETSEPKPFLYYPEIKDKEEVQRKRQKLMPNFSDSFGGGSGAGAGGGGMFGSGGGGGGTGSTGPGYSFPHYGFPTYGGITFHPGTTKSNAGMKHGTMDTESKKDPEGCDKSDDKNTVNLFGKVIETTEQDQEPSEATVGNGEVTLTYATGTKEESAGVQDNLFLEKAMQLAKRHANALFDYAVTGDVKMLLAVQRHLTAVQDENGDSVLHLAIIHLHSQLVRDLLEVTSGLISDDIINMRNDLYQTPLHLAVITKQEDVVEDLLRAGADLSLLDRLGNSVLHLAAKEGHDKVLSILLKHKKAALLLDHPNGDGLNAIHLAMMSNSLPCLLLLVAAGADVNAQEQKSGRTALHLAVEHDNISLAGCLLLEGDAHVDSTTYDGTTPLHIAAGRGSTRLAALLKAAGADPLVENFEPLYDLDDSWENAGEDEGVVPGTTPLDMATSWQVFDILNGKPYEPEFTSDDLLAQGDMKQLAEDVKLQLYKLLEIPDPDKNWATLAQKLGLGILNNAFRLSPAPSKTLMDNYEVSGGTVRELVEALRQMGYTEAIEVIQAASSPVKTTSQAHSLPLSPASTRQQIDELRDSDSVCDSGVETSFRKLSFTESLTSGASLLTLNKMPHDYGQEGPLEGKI
Chain of Nuclear factor erythroid 2-related factor 2 (Homo sapiens) (Q16236 whole entry, looked up): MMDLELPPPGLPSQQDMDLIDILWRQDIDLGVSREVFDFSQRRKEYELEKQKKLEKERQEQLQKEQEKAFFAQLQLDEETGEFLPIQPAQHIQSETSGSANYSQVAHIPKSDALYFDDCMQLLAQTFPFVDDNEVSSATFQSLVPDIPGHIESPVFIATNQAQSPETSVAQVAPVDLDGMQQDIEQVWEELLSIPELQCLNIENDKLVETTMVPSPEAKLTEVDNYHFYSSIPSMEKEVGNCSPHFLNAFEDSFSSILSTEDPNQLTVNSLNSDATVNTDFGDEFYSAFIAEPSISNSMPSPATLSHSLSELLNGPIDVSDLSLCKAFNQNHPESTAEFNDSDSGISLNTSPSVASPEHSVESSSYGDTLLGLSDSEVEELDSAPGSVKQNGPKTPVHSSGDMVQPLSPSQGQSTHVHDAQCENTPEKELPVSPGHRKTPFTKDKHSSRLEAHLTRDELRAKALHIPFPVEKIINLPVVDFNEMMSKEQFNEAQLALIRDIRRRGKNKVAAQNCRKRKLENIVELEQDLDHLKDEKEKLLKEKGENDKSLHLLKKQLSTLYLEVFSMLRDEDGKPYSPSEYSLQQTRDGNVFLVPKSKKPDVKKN

CC(C)(C)c1ccc(O)c(C(C)(C)C)c1
active: [4] 80.4 nM | [12] 162 nM
not listed: [19]
inactive: all other assays above

COC(=O)CCCCC(=O)OC
not listed: [12]
inactive: all other assays above

CCCCC(CC)COC(=O)CCCCC(=O)OCC(CC)CCCC (stereo unspecified)
not listed: [12]
inactive: all other assays above

O=C(OCCOCCOC(=O)c1ccccc1)c1ccccc1
not listed: [12]
inactive: all other assays above

CN1CCC[C@H]1c1cccnc1
not listed: [12]
inactive: all other assays above

CC(C)CCCCCCOC(=O)CCCCC(=O)OCCCCCCC(C)C
not listed: [19]
inactive: all other assays above

c1ccc2c(c1)ccc1ccccc12
not listed: [12]
inactive: all other assays above

C=C(C)C(=O)OCCC(F)(F)C(F)(F)C(F)(F)C(F)(F)C(F)(F)C(F)(F)F
active: [16] 14 µM
not listed: [19]
inactive: all other assays above

CC(C)(C)CC(C)(C)c1ccc(O)c(-n2nc3ccccc3n2)c1
active: [15] 74.5 µM
not listed: [12]
inactive: all other assays above

CCOC(=O)CC(O)(CC(=O)OCC)C(=O)OCC
not listed: [12] | [19]
inactive: all other assays above

Cc1cc(CCN2CCN(c3nsc4ccccc34)CC2)cc2c1NC(=O)CC2(C)C
inactive: [4] | [6] | [10] | [19] | [11] | [13] | [14] | [17]
active: [1] 90.9 µM | [2] 79.3 µM | [3] 84.7 µM | [5] 50 µM | [7] 81.6 µM | [8] 50 µM | [9] 78.5 µM | MYC, MYC (gene 4609) 87.1 µM | [15] 84.8 µM | [16] 4.39 µM | [18] 50 µM

Nc1cccc2c(N)cccc12
active: [5] 22.6 µM | [7] 73.3 µM | [11] 9.92 µM | [15] 50 µM
not listed: [19]
inactive: all other assays above

CCCCCCCCCCCCCCCS(=O)(=O)Oc1ccccc1
not listed: [12]
inactive: all other assays above
